Read-out in assay [1]: Tissue Factor, F3 (gene 2152)
Nature of the assay: BSK_CASM3C_TissueFactor: BioMAP Diversity Plus: CASM3C Assay for Tissue Factor Biomarker Activity (AID 2283052).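 Note: cell surface tissue factor protein level read by ELISA.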 Conditions: primary human coronary artery smooth muscle cells; actives raise or lower the signal.

Read-out in assay [2]: Interferon-gamma inducible Protein 10 (IP10), CXCL10 (gene 3627)
Briefly: BSK_hDFCGF_IP10: BioMAP Diversity Plus: hDFCGF Assay for Interferon-gamma inducible Protein 10 (IP10) Biomarker Activity (AID 2283053). The settings on record: primary human foreskin fibroblasts; actives raise or lower the signal. The method in brief: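 ELISA read-out of IP-10 (CXCL10) from primary human skin fibroblasts, 24 h after compound addition. Gain or loss of signal versus DMSO baseline, bidirectional curve fitting.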

Read-out in assay [3]: Urokinase-type plasminogen activator receptor (uPAR), PLAUR (gene 5329)
Nature of the assay: BSK_CASM3C_uPAR: BioMAP Diversity Plus: CASM3C Assay for Urokinase-type plasminogen activator receptor (uPAR) Biomarker Activity (AID 2283054).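 Note: cell-surface uPAR protein level quantified by ELISA.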 The settings on record: primary human coronary artery smooth muscle cells; actives raise or lower the signal.

Read-out in assay [4]: Vascular cell adhesion molecule 1 (VCAM1), VCAM1 (gene 7412)
Nature of the assay: BSK_CASM3C_VCAM1: BioMAP Diversity Plus: CASM3C Assay for Vascular cell adhesion molecule 1 (VCAM1) Biomarker Activity (AID 2283055).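 Note: VCAM-1 protein level quantified by ELISA on the cells.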 Conditions: primary human coronary artery smooth muscle cells; actives raise or lower the signal.

Read-out in assay [5]: Collagen III, COL3A1 (gene 1281)
Briefly: BSK_hDFCGF_CollagenIII: BioMAP Diversity Plus: hDFCGF Assay for Collagen III Biomarker Activity (AID 2283056). The settings on record: primary human foreskin fibroblasts; actives raise or lower the signal. Summed up:
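Human foreskin fibroblast primary cultures sampled 24 h after dosing; Collagen III quantified by ELISA. Signal fitted bidirectionally against DMSO baseline.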

Read-out in assay [6]: Epidermal growth factor receptor (EGFR), EGFR (gene 1956)
Briefly: BSK_hDFCGF_EGFR: BioMAP Diversity Plus: hDFCGF Assay for Epidermal growth factor receptor (EGFR) Biomarker Activity (AID 2283057). Conditions: primary human foreskin fibroblasts; actives raise or lower the signal. The method in brief: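 ELISA readout of EGFR on human dermal fibroblasts (primary foreskin cells), 24 h post-dosing; bidirectional curve fit vs DMSO baseline, gain or loss of signal scored.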

Read-out in assay [7]: Interleukin-8 (IL8), CXCL8 (gene 3576)
Briefly: BSK_hDFCGF_IL8: BioMAP Diversity Plus: hDFCGF Assay for Interleukin-8 (IL8) Biomarker Activity (AID 2283058). Conditions: primary human foreskin fibroblasts; actives raise or lower the signal. The method in brief:
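Primary human foreskin fibroblasts (hDFCGF system) dosed with chemical; IL-8 measured by ELISA 24 hours later. Bidirectional curve fitting relative to DMSO baseline; cytotoxicity tracked in parallel cultures by SRB total protein staining.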

The nature of assay [8]: BSK_hDFCGF_Proliferation: Cell Proliferation Assessment in the BioMAP Diversity Plus: hDFCGF Assay (AID 2283059).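 Note: curves fitted for both rise and fall of signal versus DMSO baseline.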 The settings on record: primary human foreskin fibroblasts. Summed up:
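This proliferation readout used SRB total-protein staining of human foreskin fibroblasts […], normalized to DMSO with bidirectional curve fitting.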

Read-out in assay [9]: Macrophage colony-stimulating factor (MCSF), CSF1 (gene 1435)
Briefly: BSK_hDFCGF_MCSF: BioMAP Diversity Plus: hDFCGF Assay for Macrophage colony-stimulating factor (MCSF) Biomarker Activity (AID 2283060). The settings on record: primary human foreskin fibroblasts; actives raise or lower the signal. Summed up:
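Human foreskin fibroblast primary cultures; M-CSF measured by ELISA 24 hours after chemical dosing. Bidirectional fitting relative to DMSO, with overt cytotoxicity tracked by parallel SRB total-protein staining (0.1% SRB, 10% TCA fixation, 560 nm).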

The nature of assay [10]: BSK_hDFCGF_SRB: Viability Assessment in the BioMAP Diversity Plus: hDFCGF Assay (AID 2283061).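 Note: cells exposed to compound for 24 h before the read.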 The settings on record: primary human foreskin fibroblasts. Summed up: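 Human foreskin fibroblasts in 96-well plates were treated 24 h. Total protein was measured by 0.1% SRB staining after 10% TCA fixation, read at 560 nm. Data were fitted bidirectionally against DMSO.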
Read-out in assay [11]: TIMP metallopeptidase inhibitor 1 (TIMP1), TIMP1 (gene 7076)
Nature of the assay: BSK_hDFCGF_TIMP1: BioMAP Diversity Plus: hDFCGF Assay for TIMP metallopeptidase inhibitor 1 (TIMP1) Biomarker Activity (AID 2283062). The settings on record: primary human foreskin fibroblasts; actives raise or lower the signal. The method in brief:
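Human foreskin fibroblast primary cultures dosed for 24 h; secreted/surface TIMP-1 quantified by ELISA. Bidirectional curve fitting against DMSO baseline; cytotoxicity tracked in parallel cultures by SRB total-protein staining.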

Read-out in assay [12]: Monokine induced gamma interferon (MIG), CXCL9 (gene 4283)
Briefly: BSK_hDFCGF_MIG: BioMAP Diversity Plus: hDFCGF Assay for Monokine induced gamma interferon (MIG) Biomarker Activity (AID 2283063). Conditions: primary human foreskin fibroblasts; actives raise or lower the signal. Summed up:
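MIG/CXCL9 measured by ELISA 24 h after dosing primary human skin fibroblasts. Activity fitted in both directions against DMSO controls. Cytotoxicity was checked in parallel cultures by SRB staining read at 560 nm.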

Read-out in assay [13]: Vascular cell adhesion molecule 1 (VCAM1), VCAM1 (gene 7412)
Briefly: BSK_hDFCGF_VCAM1: BioMAP Diversity Plus: hDFCGF Assay for Vascular cell adhesion molecule 1 (VCAM1) Biomarker Activity (AID 2283065).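 For AC50: VCAM-1 protein level quantified by ELISA after 24 h chemical exposure.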 The settings on record: primary human foreskin fibroblasts; actives raise or lower the signal. The method in brief:
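Human foreskin fibroblast primary cells dosed with chemical, VCAM-1 measured by ELISA at 24 h. Bidirectional curve fitting relative to DMSO as negative control/baseline.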

Read-out in assay [14]: Plasminogen activator inhibitor-1 (PAI1), SERPINE1 (gene 5054)
Nature of the assay: BSK_hDFCGF_PAI1: BioMAP Diversity Plus: hDFCGF Assay for Plasminogen activator inhibitor-1 (PAI1) Biomarker Activity (AID 2283066). Conditions: primary human foreskin fibroblasts; actives raise or lower the signal. Summed up: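 ELISA readout of PAI-1 from primary human skin fibroblast cultures, 24 h after compound addition. Gain or loss of signal was fitted bidirectionally against DMSO baseline.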

Read-out in assay [15]: Intercellular Adhesion Molecule 1 (ICAM1), ICAM1 (gene 3383)
Briefly: BSK_KF3CT_ICAM1: BioMAP Diversity Plus: KF3CT Assay for Intercellular Adhesion Molecule 1 (ICAM1) Biomarker Activity (AID 2283067). Conditions: primary human keratinocytes with fibroblasts; actives raise or lower the signal. Summed up:
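Human keratinocyte–foreskin fibroblast co-culture was treated for 24 h. Cell-surface ICAM-1 was quantified by ELISA, fitted bidirectionally relative to DMSO. Cytotoxicity was checked in parallel cultures by SRB total-protein staining.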

Read-out in assay [16]: Interferon-gamma inducible Protein 10 (IP10), CXCL10 (gene 3627)
Briefly: BSK_KF3CT_IP10: BioMAP Diversity Plus: KF3CT Assay for Interferon-gamma inducible Protein 10 (IP10) Biomarker Activity (AID 2283068). Conditions: primary human keratinocytes with fibroblasts; actives raise or lower the signal. The method in brief:
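Signal is secreted/surface IP-10 by ELISA in a human primary skin co-culture of keratinocytes and foreskin fibroblasts, taken 24 h post-dosing; DMSO served as negative control.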

Assay [17] is described as follows: BSK_KF3CT_SRB: Viability Assessment in the BioMAP Diversity Plus: KF3CT Assay (AID 2283069).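 Note: total protein by sulforhodamine B staining as a cytotoxicity measure.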 The settings on record: primary human keratinocytes with fibroblasts. The method in brief: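 Cytotoxicity was gauged by SRB staining (0.1% SRB, 10% TCA fixation, 560 nm) of parallel cultures at 24 h. The cells were primary human skin keratinocytes co-cultured with fibroblasts, and activity was fitted in both directions against DMSO.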

Read-out in assay [18]: Interleukin-1 alpha (IL1a), IL1A (gene 3552)
Nature of the assay: BSK_KF3CT_IL1a: BioMAP Diversity Plus: KF3CT Assay for Interleukin-1 alpha (IL1a) Biomarker Activity (AID 2283070). The settings on record: primary human keratinocytes with fibroblasts; actives raise or lower the signal. Summed up:
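IL-1a was detected by ELISA 24 h after chemical treatment of a co-culture of human skin keratinocytes and foreskin fibroblasts. Gain or loss of signal was fitted against the DMSO baseline.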

Read-out in assay [19]: TIMP metallopeptidase inhibitor 2 (TIMP2), TIMP2 (gene 7077)
Nature of the assay: BSK_KF3CT_TIMP2: BioMAP Diversity Plus: KF3CT Assay for TIMP metallopeptidase inhibitor 2 (TIMP2) Biomarker Activity (AID 2283071). The settings on record: primary human keratinocytes with fibroblasts; actives raise or lower the signal. Summed up:
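ELISA readout of TIMP-2 in keratinocyte plus foreskin fibroblast co-cultures (human skin primary cells), 24 h post-dose. Gain or loss of signal fitted relative to DMSO.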

Read-out in assay [20]: Matrix Metallopeptidase 1 (MMP1), MMP1 (gene 4312)
Nature of the assay: BSK_hDFCGF_MMP1: BioMAP Diversity Plus: hDFCGF Assay for Matrix Metallopeptidase 1 (MMP1) Biomarker Activity (AID 2283064). Conditions: primary human foreskin fibroblasts; actives raise or lower the signal. Summed up: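 MMP1 levels quantified by ELISA 24 h after dosing human dermal fibroblast cultures, with parallel SRB total-protein staining for overt cytotoxicity. Data fitted in both directions against DMSO baseline.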

SMILES strings stand for the structures. “And” between values parts separate entries of the source, which are not always exact repeats. Equal entries are not always repeated. Some structures have more than one record in an assay (separate samples or runs), and their calls can disagree. The source made the active and inactive calls. Rule for the calls: active = hit-call score of the fitted dose curve at least 0.9, where 1 is the maximum; inactive = score below 0.9.

Consider `CN1CCC[C@H]1c1cccnc1`, for which the result in [1], in assay [2], in assay [3], in [4], in assay [5] and in assay [6] was inactive. Moreover, the outcome in assay [7], in [8], in [9], in assay [10], in [11] and in assay [12] was inactive. Also, the result in assay [13], in assay [14], in [15], in assay [16], in assay [17] and in assay [18] was inactive. Besides, the outcome in assay [19] was inactive.

With `CCCCCCCCC(=O)O`, the result in assay [1], in assay [2], in assay [3], in assay [4], in [5] and in assay [6] was inactive. Further, the outcome in assay [7], in assay [8], in [9], in assay [10], in assay [11] and in [12] was inactive. The outcome in [20], in assay [13], in assay [14], in assay [15], in assay [16] and in [17] was inactive. Further, the result in [18] and in [19] was inactive.

As to `Oc1cccc(O)c1`, the result in [1], in assay [2], in [3], in assay [4], in [5] and in assay [6] was inactive. Moreover, the outcome in assay [7], in assay [8], in assay [9], in assay [10], in [11] and in [12] was inactive. For the same compound, the result in assay [13], in [14], in assay [15], in [16], in [17] and in [18] was inactive. Further, the outcome in assay [19] was inactive.

As to `NCC(F)(F)C(F)(F)C(F)(F)C(F)(F)C(F)(F)C(F)(F)C(F)(F)F`, the outcome in assay [1], in assay [2], in assay [3], in [4], in assay [5] and in assay [6] was inactive. In addition, the result in [7], in [8], in [9], in assay [10], in assay [11] and in assay [12] was inactive. Further, the outcome in assay [13], in assay [14], in [15], in [16], in [17] and in [18] was inactive. Besides, the result in [19] was inactive.

What is called AC50 is the concentration at which the activity in the assay is half-maximal. With `OCCC(F)(F)C(F)(F)C(F)(F)C(F)(F)C(F)(F)C(F)(F)C(F)(F)C(F)(F)F`, the AC50 in [1] was 30 µM (active) and 18.4 µM (active); in assay [2], 14.6 µM (active) and 11.2 µM (active); in [3], 42.3 µM (active) and 43.7 µM (active); in assay [4], 12.3 µM (active) and 23.2 µM (active) and 11.5 µM (active); in assay [5] it was 18.3 µM (active) and 11.9 µM (active); in [7], 19.2 µM (active) and 17.4 µM (active). For the same compound, the concentration at half-maximal activity (AC50) in assay [8] was 11.4 µM (active) and 5.06 µM (active); in assay [9] it was 13.8 µM (active) and 12.1 µM (active); in assay [10], 13.8 µM (active) and 15.5 µM (active); in assay [12] it was 18 µM (active) and 17.8 µM (active); in assay [13] it was 16.1 µM (active) and 12.8 µM (active); in assay [14] it was 12.8 µM (active). The AC50 in [15] was 23.2 µM (active) and 20 µM (active); in assay [16] it was 15.7 µM (active); in assay [17], 18.1 µM (active) and 14.5 µM (active); in assay [18], 17.3 µM (active) and 9.96 µM (active); in assay [19], 19.9 µM (active) and 14.6 µM (active). For the same compound, the outcome in assay [1], in assay [2], in [3], in [5], in [6] and in assay [7] was inactive. Moreover, the outcome in assay [8], in [9], in assay [10], in assay [12], in [13] and in assay [14] was inactive. The result in assay [15], in assay [16], in assay [17], in assay [18] and in assay [19] was inactive.

These data come from PubChem BioAssay (EPA / NIEHS).
